Data published in PubChem BioAssay (NCI).
Where “and” joins values, the source holds several entries; their conditions need not be identical. Equal entries are not always repeated. The panel holds about 83,000 compounds, 20% with a hit somewhere; the sample as a whole holds those more often.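 The endpoint reported here, percent growth, reads 100 for growth as untreated, 0 for no net growth and -100 for all cells dead.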 Calls of active or inactive are those of the source. How the source made its calls: active means growth percent below 10; inactive means the rest.

What was measured:
Assay in all cases: NCI-60 one-dose screen, 48 h (100 = growth as untreated, 0 = no growth, -100 = all killed)
Details in all cases: 10 µM
NCI-H23 lung = test system: NCI-H23 lung
NCI-H226 lung = test system: NCI-H226 lung
NCI-H322M lung = test system: NCI-H322M lung
HOP-62 NSCLC = test system: HOP-62 NSCLC
NCI-H460 lung = test system: NCI-H460 lung
HOP-92 NSCLC = test system: HOP-92 NSCLC
NCI-H522 lung = test system: NCI-H522 lung
A549/ATCC NSCLC = test system: A549/ATCC NSCLC
786-0 renal = test system: 786-0 renal
COLO 205 colon = test system: COLO 205 colon

Measured: growth

N#CC(=C1C=CC(=NO)C=C1)c1ccccc1
active: HOP-62 NSCLC 6.93% | NCI-H460 lung 1.48% | HOP-92 NSCLC -7.52% | 786-0 renal 6.67%
inactive: NCI-H23 lung 35.3% | NCI-H226 lung 44.5% | NCI-H322M lung 66.3% | NCI-H522 lung 39% | A549/ATCC NSCLC 34%

COc1ccc(C(C#N)=C2C=CC(=NO)C=C2)cc1
active: NCI-H226 lung -14.3% | NCI-H522 lung -24.7%
inactive: NCI-H23 lung 94.9% | NCI-H322M lung 94.3% | HOP-62 NSCLC 47.7% | NCI-H460 lung 65.8% | HOP-92 NSCLC 137% | A549/ATCC NSCLC 88.9% | 786-0 renal 34.9%

O=[N+]([O-])c1cc(S(=O)(=O)Nc2ccccc2)ccc1Cl
inactive: NCI-H23 lung 97% | NCI-H226 lung 99% | NCI-H322M lung 90.9% | HOP-62 NSCLC 104% | NCI-H460 lung 108% | HOP-92 NSCLC 90% | NCI-H522 lung 73.8% | A549/ATCC NSCLC 91.6% | 786-0 renal 100%

CCC(=O)Oc1ccc(/C=N/NC(N)=S)nc1
inactive: NCI-H23 lung 26.7% | NCI-H226 lung 79.1% | NCI-H322M lung 46% | HOP-62 NSCLC 36.4% | NCI-H460 lung 52% | HOP-92 NSCLC 68.5% | NCI-H522 lung 39.4% | A549/ATCC NSCLC 98.8% | 786-0 renal 23.6%

S=C1SCN(CCc2ccccc2)CN1CCc1ccccc1
inactive: NCI-H23 lung 96.5% | NCI-H226 lung 99.4% | NCI-H322M lung 86.5% | HOP-62 NSCLC 87.6% | NCI-H460 lung 108% | NCI-H522 lung 58.6% | A549/ATCC NSCLC 90.8% | 786-0 renal 117%

CCOC(=O)[C@]1(Br)CC[C@@]1(Br)C(=O)OCC
inactive: NCI-H23 lung 109% | NCI-H226 lung 91.8% | NCI-H322M lung 92.8% | HOP-62 NSCLC 127% | NCI-H460 lung 117% | HOP-92 NSCLC 109% | 786-0 renal 118%
active: NCI-H522 lung -6.96%

Cc1cc(C)c(N2C(=O)CC(Sc3ccccc3N)C2=O)c(C)c1 (stereo unspecified)
inactive: NCI-H23 lung 82.6% | NCI-H322M lung 112% | HOP-62 NSCLC 70.4% | NCI-H460 lung 95.6% | NCI-H522 lung 78.8% | A549/ATCC NSCLC 74.8% | 786-0 renal 112%

N#C/C(=C/N1C(=O)/C(=C/c2ccc([N+](=O)[O-])cc2)SC1=S)c1nc2ccccc2s1
inactive: NCI-H23 lung 89.1% | NCI-H226 lung 63.8% | NCI-H322M lung 88.1% | HOP-62 NSCLC 82.4% | NCI-H460 lung 90.3% | HOP-92 NSCLC 66.8% | NCI-H522 lung 78.7% | A549/ATCC NSCLC 91.4% | 786-0 renal 94.8%

Cn1c2nc3ccccc3c-2nc2ccccc21
inactive: NCI-H23 lung 94.1% and 91.3% | NCI-H226 lung 104% | NCI-H322M lung 99.7% and 88.7% | HOP-62 NSCLC 80.5% and 85.1% | NCI-H460 lung 86.9% and 86.5% | HOP-92 NSCLC 77.6% and 79.1% | NCI-H522 lung 102% and 87.8% | A549/ATCC NSCLC 96.1% and 86.3% | 786-0 renal 96.6% and 94.4%

O=C1c2ccccc2CCC1(Br)Br
inactive: NCI-H23 lung 28.9% | NCI-H226 lung 27.1% | NCI-H322M lung 100% | HOP-62 NSCLC 96.5% | NCI-H460 lung 95% | A549/ATCC NSCLC 96% | 786-0 renal 14.8%
active: NCI-H522 lung -70.8%

COc1cc(N)ccc1Nc1c2ccccc2nc2ccccc12
inactive: NCI-H23 lung 91.8% | NCI-H226 lung 73.3% | NCI-H322M lung 83.6% | HOP-62 NSCLC 83.6% | A549/ATCC NSCLC 40.8% | 786-0 renal 69.4% | COLO 205 colon 12.4%
active: NCI-H460 lung 4.72%

CCC(C)(c1ccc(O)c(C)c1)c1ccc(O)c(C)c1
inactive: NCI-H23 lung 91.9% | NCI-H226 lung 101% | NCI-H322M lung 318% | HOP-62 NSCLC 84.5% | NCI-H460 lung 97.3% | HOP-92 NSCLC 82.4% | NCI-H522 lung 75.9% | A549/ATCC NSCLC 83.4% | 786-0 renal 63.5%

C=C1N(C)c2ccc(Cl)cc2C1(C)C
inactive: NCI-H23 lung 52% | NCI-H226 lung 67.6% | NCI-H322M lung 84.2% | HOP-62 NSCLC 63.6% | NCI-H460 lung 39.4% | HOP-92 NSCLC 48.1% | NCI-H522 lung 23.7% | A549/ATCC NSCLC 44.4% | 786-0 renal 75.8%

CC[C@@]1(OC(=O)CN(C)C)C(=O)OCc2c1cc1n(c2=O)Cc2cc3c(N)cccc3nc2-1
active: NCI-H23 lung -26.7% | NCI-H226 lung -13.4% | NCI-H322M lung -18.6% | HOP-62 NSCLC -5.79% | NCI-H460 lung -5.75% | NCI-H522 lung -26% | A549/ATCC NSCLC 4.76% | 786-0 renal 0.893%

Cc1cc(N=C2C=CC(=[N+](C)C)C=C2)c(N)cc1N
inactive: NCI-H23 lung 78.2% | NCI-H226 lung 97.9% | NCI-H322M lung 93.7% | HOP-62 NSCLC 101% | NCI-H460 lung 102% | HOP-92 NSCLC 97.3% | NCI-H522 lung 77.7% | A549/ATCC NSCLC 84.6% | 786-0 renal 96%

O=Nc1ccc(Nc2ccccc2)cc1
inactive: NCI-H23 lung 89% | NCI-H226 lung 92.8% | NCI-H322M lung 98.5% | HOP-62 NSCLC 111% | NCI-H460 lung 97.8% | HOP-92 NSCLC 26% | NCI-H522 lung 66.8% | 786-0 renal 80%

O=C(CNS(=O)(=O)Cc1ccccc1)NNc1ccccc1
inactive: NCI-H23 lung 92.3% | NCI-H226 lung 72.9% | NCI-H322M lung 75% | HOP-62 NSCLC 46.3% | NCI-H460 lung 29.4% | HOP-92 NSCLC 101% | NCI-H522 lung 41% | A549/ATCC NSCLC 55.8% | 786-0 renal 76.6%

ClCCn1c(CCl)nc2ccc(Cl)cc21
inactive: NCI-H322M lung 99.5%
active: NCI-H23 lung -17.1% | NCI-H460 lung 0.311% | HOP-92 NSCLC -57.2% | NCI-H522 lung -73.2% | A549/ATCC NSCLC -12.5% | 786-0 renal -59.9%

COc1cccc(C(c2cc3c(cc2O)OCO3)N2CCOCC2)c1OC (stereo unspecified)
inactive: NCI-H23 lung 109% | NCI-H226 lung 99.6% | NCI-H322M lung 101% | HOP-62 NSCLC 101% | NCI-H460 lung 104% | HOP-92 NSCLC 99.6% | NCI-H522 lung 94.8% | A549/ATCC NSCLC 99.9% | 786-0 renal 101%

COc1ccc2c(c1)[nH]c1c(/C=C/c3ccccc3)nccc12
inactive: NCI-H23 lung 60.8% | NCI-H226 lung 73% | NCI-H322M lung 70.5% | HOP-62 NSCLC 71.8% | NCI-H460 lung 56.2% | NCI-H522 lung 40.3% | A549/ATCC NSCLC 87.3% | 786-0 renal 62.9%

COc1ccc(N)c2c1C(=O)c1ccccc1C2=O
inactive: NCI-H23 lung 99.6% | NCI-H226 lung 93.5% | NCI-H322M lung 91.1% | HOP-62 NSCLC 111% | NCI-H460 lung 98.1% | HOP-92 NSCLC 84.1% | NCI-H522 lung 88.6% | A549/ATCC NSCLC 96.7% | 786-0 renal 112%

CN(C)CCNc1cccc2sc3ccc(O)cc3c(=O)c12
inactive: NCI-H23 lung 54.6% | NCI-H226 lung 74% | NCI-H322M lung 59.1% | HOP-62 NSCLC 46.2% | NCI-H460 lung 16% | HOP-92 NSCLC 31.9% | A549/ATCC NSCLC 17.3% | 786-0 renal 63.3%

O=C(O)c1ccccc1.[Ag]
inactive: NCI-H23 lung 99.3% | NCI-H226 lung 104% | NCI-H322M lung 109% | HOP-62 NSCLC 108% | NCI-H460 lung 100% | HOP-92 NSCLC 107% | A549/ATCC NSCLC 54% | 786-0 renal 108% | COLO 205 colon 25.8%
active: NCI-H522 lung -25.1%
